HSF-1 act – increases HSF-1 driven luciferase reporter signal | activation, % at 9 µM | NIH3T3-HGL HSF-1 luciferase reporter, MG132, 8 h; 100% = twice DMSO control signal | 300,000 tested, 1.7% active | AID 504408;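 active means mean replicate activation of at least 50% with a set share of replicates each reaching 50%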;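 further: 0% = median of the neutral control wells and 100% = twice that signal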
TWEAK-Fn14 inh – inhibitors of TWEAK-Fn14 interaction signaling; TWEAK-stimulated Fn14 reporter cells, luciferase luminescence, 8 h; inhibition, % at 10 µM; 360,000 tested, 2% active; AID 1159606; in the data active means inhibition above about 50%
TROY NFkB inh – inhibitors of TROY-dependent NF-kB signaling; Q293 LMP1-TROYcd NF-kB luciferase reporter, 4 h; inhibition, % at 10 µM; 360,000 tested, 0.98% active;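 active means compounds whose plate-normalised and pattern-corrected inhibition of the luciferase reporter signal at the single screening dose is 50% or more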
HSF1 inh – HSF1 inhibition. 300,000 tested, 0.77% active. NIH3T3-HGL HSE-luciferase, MG132-induced, luminescence 8 h; stronger effect = lower value. activity change, negative = inhibition, % at 7.5 µM (by protocol);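 active means more than half of replicate wells show activity change below -50%, luminescence cut by over half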;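 further: luciferase reports HSF-1 transcriptional activity via heat shock element; 0% = median of DMSO wells and -100% = zero luminescence signal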
HSP90 refold inh – blocks HSP90-mediated luciferase refolding in reticulocyte lysate | Rabbit reticulocyte lysate, luciferase refolding luminescence, 3 h | inhibition, % at 5.6 µM | 290,000 tested, 0.91% active | AID 1789;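 active means inhibition above the screen-wide mean plus 3 SD, computed separately per campaign, cut at about 16% in these data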;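 further: 0% = DMSO wells and 100% = 60 µM geldanamycin wells; inhibitors lower the luminescence because luciferase stays unfolded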
EBV LMP1 NFkB – reduces LMP1-driven NF-kappaB luciferase signal. inhibition, % at 12.5 µM. AID 504558. 350,000 tested, 0.69% active. LMP1-induced NF-kappaB luciferase reporter cells, luminescence; in the data active means inhibition above about 41%;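 further: 0% = neutral control wells and 100% = reference inhibitor control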
Active calls of the source: *; / = not tested or not shown. In the library only some 4.7% were active in any assay of this set; here they are far more common.

SMILES	HSF-1 act	TWEAK-Fn14 inh	TROY NFkB inh	HSF1 inh	HSP90 refold inh	EBV LMP1 NFkB
CC(C)C(=O)Nc1ccc(C(=O)N/N=C/c2cc(Br)cc(Br)c2O)cc1	-21	-2	2	1	-2	44*
CC(=O)Nc1ccc(-c2ccnc3c2CC(C(=O)Nc2cccc(N(C)C)c2)O3)cc1 (stereo not given)	/	-6	12	/	/	/
COc1ccc(/C=C/c2nc3ccccc3n2Cc2ccccc2OC)cc1	68*	14	27	21	3	-14
Cc1cc(OCc2cc(C(=O)N3CCC(Oc4cccnc4)CC3)no2)cc(C)c1Cl	-21	27	50*	-4	3	-3
CC[C@@H]1CCC[C@@H](O)[C@@H](C)C(=O)O[C@H](C)[C@@H](C)C/C=C(C)/C(OC)=C\C(=O)N(C)C([C@@H](C)CC)C(=O)N(C)[C@@H](C(C)C)C(=O)N(C)[C@@H](COC)C(=O)N2CCC[C@H]2C(=O)N(C)[C@@H](C(C)C)C(=O)N2CCC[C@H]2C(=O)O1 (stereo not given in full)	/	77*	47	/	/	/
S=C(Nc1ccc(Cl)cc1)Nc1cccc2cnccc12	61*	43	19	23	6	-9
O=C(O)C1CC=CCC1C(=O)Nc1ccc(F)c(F)c1 (stereo not given)	6	-1	-5	-2	-3	2
CCOC(=O)c1cc(-c2ccccc2)n(CC(=O)Nc2ccc(OC)c(OC)c2)c1C	-3	1	5	8	1	-15
CCOc1ccc2nc(N3CCC(C(=O)N4CCN(c5ncccn5)CC4)CC3)sc2c1	-8	0	-23	-8	/	-1
O=C(N/N=C/c1cc(Br)cs1)c1ccc2c(c1)OCCO2	57*	10	-47	22	0	/
Cc1onc(-c2c(F)cccc2Cl)c1C(=O)Nc1cc(S(=O)(=O)N2CCCCC2)ccc1O	/	64*	64*	/	/	0
Cc1ccc(-c2csc3ncnc(N4CCc5ccccc5C4)c23)cc1	7	78*	58*	-13	1	4
CCCCC[C@@H](/C=C/C1C(=O)C=C[C@H]1C/C=C\CCCC(=O)OC)OC(C)=O (stereo not given in full)	/	91*	30	/	/	18
COc1cc(C(=O)N2CCC2(C)C(=O)O)cc(OC)c1OC (stereo not given)	/	-14	9	/	/	/
CN(C)CCCNC1=CC(=O)OC12CCCCC2	-11	90*	/	-11	1	1
Cc1ccc(NC(=O)c2cc(S(=O)(=O)N3CCOCC3)ccc2F)c(C)c1	-3	80*	-20	7	1	-10
COc1ccc(C(=O)Nc2ccc(N3CCOCC3)cc2)cc1S(=O)(=O)N1CCOCC1	/	0	37	/	/	0
CCCCCCCCCCCC1N=C(N)NC(CCCO)=C1C(=O)OC (stereo not given)	/	39	26	/	/	-3
COc1cccc(C(O)c2nc(-c3cccc(C(F)(F)F)c3)cs2)c1 (stereo not given)	/	3	-2	/	/	/
O=C(Nc1cccnc1)c1ccc(-c2ccccc2)cc1	66*	-10	-44	28	-5	5
CCC(Sc1nc(C)cc(C)n1)C(=O)NC1=NN=C(c2ccc(C)cc2)CS1 (stereo not given)	-71	25	5	-74*	3	0
Cc1cc(Nc2ccc(Cl)cc2)nc(-c2ccccc2O)n1	-9	0	7	-3	-3	-13
CC(NC(=O)c1ccco1)c1nc(-c2ccc(Cl)cc2)no1 (stereo not given)	9	13	-8	9	8	4
CC(C)c1ccc(N=c2c([N+](=O)[O-])nn(-c3ccc4c(c3)OCCO4)n2O)cc1	-8	35	18	0	-3	3
CCOC(=O)c1ccccc1N/C=C/C(=O)c1cccs1	37	0	34	6	2	-10
SMILES	HSF-1 act	TWEAK-Fn14 inh	TROY NFkB inh	HSF1 inh	HSP90 refold inh	EBV LMP1 NFkB
COc1cc(CN2C[C@@H](CO)O[C@@H](n3cnc4c(N5CCCC5)ncnc43)C2)cc(OC)c1OC	/	0	4	/	/	/
COc1ccc(Cc2[nH]n3c(=O)c(Cl)c(C)nc3c2-c2ccccc2)cc1	-23	26	69*	2	0	-3
CCc1noc(C)c1C(=O)OCC(=O)Nc1nc(-c2ccc(F)c(F)c2)cs1	/	8	54*	/	/	9
CC(C)NC(=O)N(C)C[C@H]1OCCCC[C@H](C)Oc2ccc(NS(=O)(=O)c3ccccc3)cc2C(=O)N([C@H](C)CO)C[C@H]1C	/	-11	-8	/	/	-2
NC(Cc1ccc(Cl)cc1)c1csc(NC(=O)NCC2CCCCC2)n1 (stereo not given)	/	-2	4	/	/	/
O=[N+]([O-])c1nn(-c2ccc3c(c2)OCCO3)n(O)c1=NCc1ccc(F)cc1	54*	7	9	23	3	-3
Cc1cc(C)n(CC(=O)N/N=C/c2cccs2)n1	11	105*	-15	2	-2	-18
Cc1ccccc1-c1cc2nc(NCc3ccc(N(C)C)cc3)n(C)c(=O)c2s1	/	23	-34	/	/	/
O=C(Nc1ccc(Cl)cc1)c1csc([C@@H]2C[C@H](O)[C@@H](CO)O2)n1	/	19	-19	/	/	/
Cc1c(C(=O)Nc2ccc(F)cc2)oc2ccc(S(=O)(=O)N3CCCC3)cc12	-8	-17	13	-7	5	4
CSc1nc(N)nc(SCC(=O)c2ccccc2)c1C#N	5	-13	-31	1	-2	-4
CCn1c(C)c(/C=N/Nc2nc3ccccc3s2)c2ccccc21	53*	1	-16	14	3	-120
O=C(O)CCCNc1cc(N2CCN(C(=O)c3ccco3)CC2)c2noc3c2c1C(=O)c1ccccc1-3	2	-7	-5	-5	-1	-3
c1ccc(-c2csc(-c3ccncc3)n2)cc1	40	-16	-28	14	2	-5
CCCc1ccc(NC(=O)C2CCCN(c3cnccn3)C2)cc1 (stereo not given)	61*	-19	-33	25	1	-5
CN1/C(=C\C(=O)CSc2nnc(N)s2)C(C)(C)c2ccccc21	8	0	7	1	-1	5
N/C(=N\OC(=O)Cc1ccc(-c2ccccc2)cc1)c1ccccn1	-43	70*	70*	-35	2	3
CCOC(=O)N/N=C\c1ccc([N+](=O)[O-])s1	8	-6	-24	9	-1	7
O=C(CCCN1C(=O)/C(=C/c2ccccc2Cl)SC1=S)NNC(=O)c1ccccc1Cl	-45	78*	34	-38	-2	44*
COc1ccc(-n2c(C)c([N+](=O)[O-])c3ccc(O)c(CN4CCCCC4)c32)cc1	-21	49	40	6	2	5
CNC(=O)c1c(NC(=O)c2nc3ccccc3s2)sc2c1CCC2	55*	-17	14	32	3	-58
CC(=O)c1c(C)[nH]c(C(=O)CSc2nnc(-c3ccccc3)o2)c1C	-5	96*	22	0	-1	3
COc1cc(NC(=O)COc2ccc(Cl)cc2)ccc1-c1cc2ccccc2oc1=O	10	59*	28	-3	-2	-7
COc1ccc(-c2cc(-c3cc(OC)ccc3O)[nH]n2)cc1	1	10	-59	1	0	-33
Cc1cccc(C)c1OCc1cc(C(=O)N2CCCCCCC2)no1	18	-28	-30	10	2	-15

Source: PubChem BioAssay (several laboratories)
